Data reported in PubChem BioAssay AID1159580 (chemical genetic matrix, 2015).
In all, about 5,500 compounds went through this assay and about 2,000 (36%) were called active. Not shown: some 18% with an inconclusive outcome. Cut-off read from the data, not from the text of the source: active = normalized growth mostly below about 0.91 (no sharp cut-off); inconclusive = no clear call, values can overlap the other calls; inactive = mostly above about 0.92. This is one part of the list.

Assay: chemical genetic growth profiling, strain panel (AID 1159580);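 note: tested at 20 µM; growth read once vehicle control cultures reached saturation at 30 °C; 1 = growth at the plate median or of vehicle wells; lower values mean less growth of the strain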
Settings: growth OD

Measured: normalized growth

COC(=O)Nc1nc2ccc(C(=O)c3ccccc3)cc2[nH]1
active: S. cerevisiae deletion strains, locus YKL160W, strain elf1, hits give low values 0.894 | S. cerevisiae deletion strains, locus YLR262C, strain YPT6 (second series), hits give low values 0.782 | S. cerevisiae deletion strains, locus YLR320W, strain mms22, hits give low values 0.849 | S. cerevisiae deletion strains, locus YLR342W, strain FKS1, hits give low values 0.908 | S. cerevisiae deletion strains, locus YML124C, strain tub3, hits give low values 0.207 | S. cerevisiae deletion strains, locus YMR205C, strain PFK2, hits give low values 0.806 | S. cerevisiae deletion strains, locus YMR307W, strain GAS1, hits give low values 0.463 | S. cerevisiae deletion strains, locus YNL153C, strain GIM3, hits give low values 0.0819 | S. cerevisiae deletion strains, locus YNL183C, strain NPR1, hits give low values 0.827 | S. cerevisiae deletion strains, locus YNL233W, strain BNI4, hits give low values 0.814 | S. cerevisiae deletion strains, locus YNL307C, strain MCK1, hits give low values 0.742 | S. cerevisiae deletion strains, locus YNL322C, strain KRE1 (second series), hits give low values 0.901 | S. cerevisiae deletion strains, locus YNR052C, strain pop2, hits give low values 0.91 | S. cerevisiae deletion strains, locus YOR106W, strain vam3, hits give low values 0.855 | S. cerevisiae deletion strains, locus YOR184W, strain ser1, hits give low values 0.717 | S. cerevisiae deletion strains, locus YPL051W, strain arl3, hits give low values 0.869 | S. cerevisiae deletion strains, locus YPL241C, strain CIN2, hits give low values 0.0733 | S. cerevisiae deletion strains, locus YPR163C, strain tif3, hits give low values 0.799
inactive: S. cerevisiae deletion strains, locus YJR075W, strain HOC1, hits give low values 0.924 | S. cerevisiae deletion strains, locus YKL009W, strain mrt4, hits give low values 1.05 | S. cerevisiae deletion strains, locus YKL085W, strain MDH1 (second series), hits give low values 1.05 | S. cerevisiae deletion strains, locus YKL085W, strain MDH1, hits give low values 1.05 | S. cerevisiae deletion strains, locus YKL190W, strain CNB1, hits give low values 1.01 | S. cerevisiae deletion strains, locus YKR001C, strain vps1, hits give low values 0.956 | S. cerevisiae deletion strains, locus YKR026C, strain gcn3, hits give low values 0.956 | S. cerevisiae deletion strains, locus YKR091W, strain srl3, hits give low values 1 | S. cerevisiae deletion strains, locus YLL001W, strain dnm1, hits give low values 0.933 | S. cerevisiae deletion strains, locus YLL026W, hits give low values 0.973 | S. cerevisiae deletion strains, locus YLL041C, strain sdh2, hits give low values 0.984 | S. cerevisiae deletion strains, locus YLR027C, strain aat2, hits give low values 0.94 | S. cerevisiae deletion strains, locus YLR039C, strain RIC1, hits give low values 0.938 | S. cerevisiae deletion strains, locus YLR058C, strain SHM2, hits give low values 1.02 | S. cerevisiae deletion strains, locus YLR102C, strain apc9, hits give low values 1 | S. cerevisiae deletion strains, locus YLR113W, strain HOG1, hits give low values 0.946 | S. cerevisiae deletion strains, locus YLR221C, strain rsa3, hits give low values 0.939 | S. cerevisiae deletion strains, locus YLR258W, strain gsy2, hits give low values 0.949 | S. cerevisiae deletion strains, locus YLR262C, strain YPT6, hits give low values 0.98 | S. cerevisiae deletion strains, locus YLR268W, strain sec22, hits give low values 0.98 | S. cerevisiae deletion strains, locus YLR330W, strain CHS5, hits give low values 1 | S. cerevisiae deletion strains, locus YLR342W, strain FKS1 (second series), hits give low values 0.852 | S. cerevisiae deletion strains, locus YLR357W, strain rsc2, hits give low values 0.925 | S. cerevisiae deletion strains, locus YLR370C, strain arc18, hits give low values 0.946 | S. cerevisiae deletion strains, locus YLR371W, strain rom2, hits give low values 1.01 | S. cerevisiae deletion strains, locus YLR384C, strain iki3, hits give low values 1 | S. cerevisiae deletion strains, locus YLR418C, strain cdc73, hits give low values 0.932 | S. cerevisiae deletion strains, locus YML016C, strain PPZ1, hits give low values 1.01 | S. cerevisiae deletion strains, locus YML032C, strain rad52, hits give low values 0.957 | S. cerevisiae deletion strains, locus YML120C, strain ndi1, hits give low values 0.96 | S. cerevisiae deletion strains, locus YMR058W, strain fet3, hits give low values 0.968 | S. cerevisiae deletion strains, locus YMR078C, strain ctf18, hits give low values 0.986 | S. cerevisiae deletion strains, locus YMR125W, strain sto1, hits give low values 1.03 | S. cerevisiae deletion strains, locus YMR129W, hits give low values 0.987 | S. cerevisiae deletion strains, locus YMR223W, strain ubp8, hits give low values 0.965 | S. cerevisiae deletion strains, locus YMR231W, strain pep5, hits give low values 0.955 | S. cerevisiae deletion strains, locus YMR263W, strain SAP30, hits give low values 0.999 | S. cerevisiae deletion strains, locus YNL067W, strain RPL9B, hits give low values 0.978 | S. cerevisiae deletion strains, locus YNL071W, strain lat1, hits give low values 0.925 | S. cerevisiae deletion strains, locus YNL128W, strain TEP1, hits give low values 1.01 | S. cerevisiae deletion strains, locus YNL209W, strain ssb2, hits give low values 0.971 | S. cerevisiae deletion strains, locus YNL248C, strain rpa49, hits give low values 0.977 | S. cerevisiae deletion strains, locus YNL250W, strain rad50, hits give low values 0.994 | S. cerevisiae deletion strains, locus YNL271C, strain bni1, hits give low values 1.01 | S. cerevisiae deletion strains, locus YNL298W, strain CLA4, hits give low values 1 | S. cerevisiae deletion strains, locus YNL322C, strain KRE1, hits give low values 0.997 | S. cerevisiae deletion strains, locus YNR049C, strain mso1, hits give low values 0.981 | S. cerevisiae deletion strains, locus YOL006C, strain TOP1, hits give low values 0.968 | S. cerevisiae deletion strains, locus YOL012C, strain htz1 0.338 | S. cerevisiae deletion strains, locus YOL147C, strain pex11, hits give low values 0.988 | S. cerevisiae deletion strains, locus YOR001W, strain rrp6, hits give low values 0.925 | S. cerevisiae deletion strains, locus YOR061W, strain CKA2, hits give low values 1 | S. cerevisiae deletion strains, locus YOR069W, strain VPS5, hits give low values 0.993 | S. cerevisiae deletion strains, locus YOR070C, strain gyp1, hits give low values 0.949 | S. cerevisiae deletion strains, locus YOR080W, strain dia2, hits give low values 0.979 | S. cerevisiae deletion strains, locus YOR083W, strain WHI5, hits give low values 0.896 | S. cerevisiae deletion strains, locus YOR136W, strain idh2, hits give low values 1.01 | S. cerevisiae deletion strains, locus YOR144C, strain elg1, hits give low values 1 | S. cerevisiae deletion strains, locus YOR231W, strain MKK1, hits give low values 0.931 | S. cerevisiae deletion strains, locus YOR265W, strain rbl2, hits give low values 0.98 | S. cerevisiae deletion strains, locus YOR270C, strain vph1, hits give low values 1.07 | S. cerevisiae deletion strains, locus YOR290C, strain snf2, hits give low values 0.959 | S. cerevisiae deletion strains, locus YOR316C, strain cot1, hits give low values 1 | S. cerevisiae deletion strains, locus YPL055C, strain LGE1, hits give low values 0.865 | S. cerevisiae deletion strains, locus YPL078C, strain atp4, hits give low values 0.931 | S. cerevisiae deletion strains, locus YPL106C, strain sse1, hits give low values 1.12 | S. cerevisiae deletion strains, locus YPL240C, strain hsp82, hits give low values 0.992 | S. cerevisiae deletion strains, locus YPL256C, strain CLN2, hits give low values 0.914 | S. cerevisiae deletion strains, locus YPR119W, strain clb2, hits give low values 0.998 | S. cerevisiae deletion strains, locus YPR141C, strain kar3, hits give low values 1.03 | S. cerevisiae deletion strains, locus YPR167C, strain met16, hits give low values 1 | S. cerevisiae deletion strains, strain wtn01, hits give low values 0.983 | S. cerevisiae strains, strain wild type, hits give low values 0.99
